Compound activity as filed in PubChem.
Rows were chosen to be rich in hits. Some 19% of all compounds tested hit in one or more screens of this group.
Pf growth 48h – Primary qHTS for delayed death inhibitors of the malarial parasite plastid, 48 hour incubation; P. falciparum luciferase growth in erythrocytes, 48 h; Potency, µM (doses to about 28.7 µM), without a hit: at the highest dose activity change, negative = inhibition, actives largely listed as inhibitors; 5.9% of 310,000 active; AID 504832, 2011; note: potency is the fitted concentration of half-maximal effect; % is set by controls: 0 for no effect and ±100 for the full control effect
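A one-generation exposure of luciferase-tagged malaria parasites in RPMI 1640/Albumax erythrocyte culture, 37 C and 5% CO2. Inhibition is inferred from decreased luminescence after adding detection reagent.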
Pf growth 96h – Primary qHTS for delayed death inhibitors of the malarial parasite plastid, 96 hour incubation; P. falciparum luciferase reporter growth, 96 h; Potency, µM (series often up to 28.7 µM), inactives show at the top dose activity change, negative = inhibition, most hits filed as inhibitors; 6.9% of 320,000 active; note: potency is the fitted concentration of half-maximal effect; % is set by controls: 0 for no effect and ±100 for the full control effect
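Luminescence readout: decreased luciferase signal marks inhibited growth of reporter-expressing P. falciparum in infected red cells (2% hematocrit, 0.05% parasitemia final), exposed to compound two generations (96 h, 37 C, 5% CO2).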
MARV entry inh – qHTS for inhibitors of binding or entry into cells for Marburg Virus | Marburg virus pseudotyped entry inhibition, cell reporter | Potency, µM (doses to about 37.8 µM), inactives show at the highest dose activity change, negative = inhibition, most hits filed as inhibitors | 1.8% of 300,000 active | AID 540276, 2011; calls by dose curve; tested in HEK293 cells; note: potency is the fitted concentration of half-maximal effect; % is set by controls: 0 for no effect and ±100 for the full control effect
Shiga toxin inh – A qHTS for Small Molecule Inhibitors of Shiga Toxin; 9.2% of 290,000 active; inhibition, % at 38.7 µM; Vero cells, Shiga toxin protein synthesis inhibition reporter; AID 2315, 2010; in the data active = inhibition mostly above about 28%, no sharp cut-off; inactive = mostly below about 43%; note: 0% is about no effect
Cycloheximide cs – Cycloheximide Counterscreen for Small Molecule Inhibitors of Shiga Toxin | cell reporter, cycloheximide protein synthesis inhibition counterscreen | max response, % | 12% of 300,000 active; in the data active = max response mostly above about 13%, no sharp cut-off; inactive = mostly below about 14%; note: read at 38.3 µM for the half of the compounds with a filed dose; 0% is about no effect
LASV entry inh – qHTS for Inhibitors of binding or entry into cells for Lassa Virus. Lassa virus pseudotype entry inhibition, cell reporter. Potency, µM (doses to about 37.9 µM), for the others: at the highest dose activity change, negative = inhibition, usual class: inhibitors. 1.2% of 300,000 active. AID 540256, 2011; calls by dose curve; tested in HEK293 cells; note: potency is the fitted concentration of half-maximal effect; % is set by controls: 0 for no effect and ±100 for the full control effect; nearly all actives have a fitted effect of over 50% in size
Numbers without * were called inactive; i = inactive; ? = inconclusive; · = no result given; [ ] = another dose, or the depositor's remark. Unless noted, calls come from the whole dose curve; as a rule, active = well fitted inhibition curve with a large enough effect; inconclusive = small, poorly fitted or top-dose-only effect, or another doubt; inactive = no such curve, though single readings can be large or run the other way.

SMILES	Pf growth 48h	Pf growth 96h	MARV entry inh	Shiga toxin inh	Cycloheximide cs	LASV entry inh
O=C(O)c1ccccc1C(=O)Nn1cnnc1	-7%	5%	·	-19	-4	·
Cc1c(C(=O)N2CCCC2)sc(NC(=O)c2cccs2)c1C#N	-13%	?	-23%	-13	0	-4%
Cn1c(N2CCCC2)nc2c1c(=O)n(Cc1cccc(F)c1)c(=O)n2C	?	10µM*	-4%	-5	-1	-17%
CCOCCCNC(=O)c1ccc2c(=O)n(Cc3ccc(OC)cc3)c(=O)[nH]c2c1	5.9µM*	56%	·	3	1	·
COc1ccc(NC(=O)NCCc2c(C)nn(C)c2C)c(OC)c1	·	·	·	·	·	9%[46.1 µM]
CCS(=O)(=O)N1CCCC(C(=O)NCCCN2CCCC2=O)C1 (stereo not given)	7%	10µM*	5%	-16	5	-8%
CCOC(=O)Nc1sc2c(c1C(=O)OCC)CCC2	·	·	16%	-17	5	8%
COc1ccc(CN(CCC(c2ccccc2)c2ccco2)C(=O)c2ccco2)cc1 (stereo not given)	0%	12µM*	10µM*	-2	-1	?
CCOC(=O)N1CCN(C(=O)CN(Cc2ccccc2)S(=O)(=O)c2ccc(OC)c(Cl)c2)CC1	?	·	1%	18	-2	?
Cc1cccc(NC(=O)CN2C(=O)N/C(=C/c3cc(C)n(-c4ccncc4)c3C)C2=O)c1	-12%	?	-44%	-6	-2	-25%
Cc1ccc(CNC(=O)C2CCC(=O)N(Cc3ccccc3F)C2)s1 (stereo not given)	0%	-20%	·	15	31*	·
CN(C)/C=C/c1c([N+](=O)[O-])c2ccc(O)cc2n1-c1ccccc1	?	10µM*	1%[46.1 µM]	-6	-1	-14%
Cc1cc(C)c(S(=O)(=O)Nc2ccc3c(c2)CCC3)c(C)c1	-11%	?	7.3µM*	15	1	?
O=C(Nc1sc2c(c1C(=O)NCC1CCCO1)CCCC2)c1cccs1 (stereo not given)	?	?	?	-6	-1	-8%
CNC(C)C#Cc1c(-c2cc(OC)c(OC)c(OC)c2)noc1C (stereo not given)	?	15µM*	·	7	1	·
Cc1ccccc1-n1c(C)cc(/C=N/Nc2ccc([N+](=O)[O-])cn2)c1C	?	·	-15%	91*	36*	-9%
COc1ccccc1OCC(=O)NCCNC(=O)COc1ccccc1OC	?	2.3µM*	-6%	-7	-5	1%
CCN(CC(=O)NCc1ccc(Cl)cc1)C(=O)CSc1ccccc1F	7%	18%	?	·	·	-26%
O=C(N/N=C/c1ccc(Br)o1)/C(=C/c1ccc([N+](=O)[O-])cc1)NC(=O)c1ccccc1	6%	-1%	-27%	-3	-3	?
O=Cc1cccn1Cc1ccccc1[N+](=O)[O-]	-2%	9.3µM*	3%	13	33*	?
CC(C)Oc1ccc(S(=O)(=O)N2CCOCC2)cc1NC(=O)C1CCC1	-11%	?	-8%	·	·	-6%
O=C(O)c1cnn(-c2nc(-c3ccc(Cl)cc3)cs2)c1C(F)(F)F	·	16%	?	82*	53*	15%[46.1 µM]
O=[N+]([O-])c1ccccc1CSc1nc2ccccc2o1	110%	154%	?	75*	40*	21%
O=C(CCCCn1c(=O)c2ccccc2n(Cc2ccc(F)cc2)c1=O)NCc1ccco1	?	3.3µM*	?	-12	-1	-25%
CN1CC(=O)Nc2ccc(Br)cc2C1=O	5%	57%	·	-2	-5	·
SMILES	Pf growth 48h	Pf growth 96h	MARV entry inh	Shiga toxin inh	Cycloheximide cs	LASV entry inh
Cc1cccc(NC(=S)N=Nc2c(O)n(CN3CCOCC3)c3ccccc23)c1C	4.7µM*	1%	-1%	-7	1	·
Cc1ccc(-c2cc(C(=O)NCCCN3CCCC3)c3ccccc3n2)cc1C	5.2µM*	?	11µM*	31	9	?
CCOC(=O)Cn1cnc2c(sc3nc(C)cc(C)c32)c1=O	3%	22%	·	17	20*	·
C[C@@H](C(=O)NCc1ccccc1)[C@@H]1C[C@@]1(C)[C@@H](NC(=O)OCc1ccccc1)c1ccccc1	3%	?	-62%	2	1	7.3µM*
Cn1c(-c2ccc3c(c2)OCO3)c(C(=O)O)c(=O)c2ccccc21	-1%	5%	0%	-3	-2	11%
O=C(Nc1ccc2c(c1)OCCO2)c1coc2ccccc2c1=O	51%	i	-5%	60*	48*	-6%
Nc1ncc(-c2ccccc2)c(-c2ccc(OCc3ccccc3)cc2O)n1	12µM*	?	-29%	-7	2	?
Cc1cc(C2=NNC(=NC3CCCCC3)SC2)c(C)n1-c1c(C)n(C)n(-c2ccccc2)c1=O	6.6µM*	13µM*	-41%	-8	-2	3%
COc1cccc(NC(=O)C2CCN(C(=O)[C@@H]3Cc4ccccc4CN3C(=O)OC(C)(C)C)CC2)c1	10µM*	?	·	12	15	·
O=C(CSc1nnc(SCC(=O)c2ccco2)s1)c1ccco1	-1%	0%	?	15	20	2%
COc1ccc(N/N=C(\C#N)C(=N)N2CCCCC2)cc1	93%	17%	·	68*	43*	·
Cc1ccc(N2C(=O)CC(N3CCN(c4ccccn4)CC3)C2=O)cc1 (stereo not given)	5%	44%	16%	-6	-4	5%
CCC(C)NCCC(=O)Nc1ccc(Cl)c(S(=O)(=O)Nc2ccc(Cl)cc2)c1 (stereo not given)	10µM*	9.3µM*	11µM*	12	-2	7%
N#CCCN(C(=O)COc1ccc(Cl)cc1Cl)c1ccccc1	-29%	?	21%	29	19*	-8%
C=CCn1c(=N)c(C(=O)NCCCOC)cc2c(=O)n3cccc(C)c3nc21	?	-1%	?	-3	-4	-2%
O=C(Nc1cccc(NC(=O)c2cccc(F)c2)n1)c1cccc(F)c1	12%	?	-4%	70*	23*	0%
O=C(Nc1cc(S(=O)(=O)N2CCCCC2)ccc1N1CCOCC1)c1ccc(C(F)(F)F)cc1	9.3µM*	13µM*	-11%	·	·	?
CC(=O)Nc1ccc(S(=O)(=O)NCC2CCC(C(=O)NCc3ccccc3)CC2)cc1 (stereo not given)	3%	-28%	5%	-8	-1	-12%
O=C(Nc1ccc(-c2cn3ccccc3n2)cc1)c1cccs1	160%	-17%	15µM*	54*	33*	?
COc1ccc(CC(=O)NNC(=O)c2cccs2)cc1	31%	2.9µM*	8%	5	6	?
Cc1ccccc1-c1nc(CS(=O)(=O)CC(=O)Nc2c(C)cccc2C)c(C)o1	·	·	-3%[46.1 µM]	·	·	-14%[46.1 µM]
Cc1ccc(-n2c(Cc3cccn3C)nnc2SCC(=O)NCc2ccco2)cc1	8.3µM*	45%	7%	12	16	1%
O=c1oc2cc(Br)ccc2n1Cc1ccccc1	14%	48%	1%	-15	1	3%
N#Cc1cccc(OCC(=O)NC(=O)NCc2ccccc2)c1	1%	-20%	15%[46.1 µM]	-4	-3	-4%
Cc1cc(C)nc(N/N=C/c2ccco2)n1	31%	·	18%	-36	-2	28%
